Experimental data as given in PubChem BioAssay AID504336 (NMMLSC, 2011).

Test: TOR branch reporter RPL19A-GFP response – cell-based, S. cerevisiae, third cherry pick, flow cytometry, confirmation (AID 504336);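 also: median GFP fluorescence of all gated yeast cells by flow cytometry; ratio of well median fluorescence to plate mean of DMSO wells with DMSO = 100%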
Conditions: S. cerevisiae RPL19A-GFP strain, 3 h, at 10 µM, hits give low values;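 active = compounds whose GFP signal falls below 65% of the DMSO control level; inconclusive = fewer than 70 yeast cells counted in the well; inactive = the rest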

GFP response relative to DMSO, inactive:
COc1cccc2c(Cl)c(CCCl)c(C)nc12 99.3%
C/C(=N\NC(=O)c1ccccc1)c1ccccc1F 98.3%
Nc1c(C(=O)O)ccc2c1C(=O)c1ccccc1C2=O 101%
O=C(N/N=C/c1ccccc1F)c1cccc2ccccc12 100%
CCCC(=O)Nn1cnc2c(c1=O)C1(CCCC1)Cc1ccccc1-2 102%
COc1ccc(N/C=C/C(=O)c2ccc(Cl)cc2)cc1 102%
CCCOCc1ccc(O)c2ncccc12 101%
Nc1ncnc(Nc2cc(Cl)cc(Cl)c2)c1[N+](=O)[O-] 102%
O=C(O)CCCCCNc1ncnc2ccc(Br)cc12 99.8%
Cc1ccc(Nc2cc(=O)[nH]c(=O)[nH]2)cc1Cl 100%
COc1ccccc1Nc1nc(NCCCN(C)C)nc(N)c1[N+](=O)[O-] 99.1%
Cc1cc(C)c(NC(=O)CC(=O)c2ccccc2)c(Cl)c1 97.8%
Cc1ccc2nc(-c3ccc(NC(=O)c4cccnc4)cc3)oc2c1 97.2%
CCc1sc(C(=O)Nc2nc(-c3ccccn3)cs2)cc1C 101%
COc1cccc(N/C=C/C(=O)c2ccc(C)cc2)c1 103%
O=C(Nc1ccccc1)O/N=C1/CCCc2occc21 100%
CC(=O)C(CC(=O)N1CCCC1)C(=O)Nc1ccc(Cl)cc1 (stereo not drawn) 102%
CC(=O)Nc1ccc(-c2nc3cc(Cl)ccc3o2)cc1 99.3%
